Compound activity: PubChem, National Center for Advancing Translational Sciences (NCATS)
HepG2 viability = qHTS for Inhibitors of TGF-b: Cytotox Counterscreen; HepG2 CAGA-GFP viability, ATP luminescence, 18 h; Potency, µM (series often up to 46.1 µM), actives largely listed as cytotoxic; hit rate 0.76% among 410,000
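CellTiter-Glo luminescence gave cytotoxicity after 18 hours at 37 degrees C. The cells were HepG2 CAGA-GFP in 1% FBS DMEM, stimulated with 500 pg/mL TGF-beta after compound addition. %Activity was normalised to no-cell wells (complete cell-killing) and DMSO (no toxicity), and curves were fitted and classified.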
TGFb inhibitor = qHTS for Inhibitors of TGF-b; HepG2 CAGA-GFP TGF-b/SMAD3 reporter, GFP fluorescence, 18 h; TGF-beta stimulated, 500 pg/mL final; Potency, µM (highest dose often 46.1 µM), hits mostly inhibitors; hit rate 1.2% among 410,000; also: nearly all actives have a fitted effect of over 65% in size
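HEPG2 CAGA-GFP, 1000 cells/well; 2 h settle, 37 C; cpd via pin tool; TGF-b 500 pg/mL final; 18 h, 37 C; GFP imaging ex488/em500-530; %Activity normalised to -TGF-b and +DMSO controls; CRC fit, curve class.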
S2 tox = Viability Counterscreen for Primary qHTS for Inhibitors of ATXN expression; S2 cells (HEK-293 line with an ATXN2-luciferase reporter) viability, CellTiter-Fluor protease fluorescence, 24 h; Potency, µM (top dose mostly 56.7 µM), most hits filed as cytotoxic; hit rate 0.49% among 400,000; AID 651635, 2014; also: nearly all actives have a fitted effect of over 40% in size
ATXN2 expr inh = Primary qHTS for Inhibitors of ATXN expression; HEK-293 ATXN2-luciferase reporter, luminescence, 24 h; Potency, µM (doses to about 57 µM), hits mostly inhibitors; hit rate 0.72% among 360,000; also: nearly all actives have a fitted effect of over 55% in size
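qHTS (up to 57 uM final) was run with 24 h compound exposure of reporter cells at 37 °C. Each well was multiplexed: SteadyGlo luminescence measured ATXN2-luciferase expression after a fluorogenic Gly-Phe-AFC viability readout (25 uM final).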
DT40 TDP1 CPT = qHTS for Inhibitors of human tyrosyl-DNA phosphodiesterase 1 (TDP1): qHTS in cells in presence of CPT | AID 686979, 2013 | chicken DT40 Tdp1-/-;hTDP1 cells + 20 nM CPT, ATP luminescence, 48 h | hit rate 12% among 420,000 | Potency, µM (titrated, usually from 46.2 µM), usual class: inhibitors; also: nearly all actives have a fitted effect of over 55% in size
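Chicken DT40 Tdp1-/- cells complemented with human TDP1, 400 cells/well, exposed to compounds plus 20 nM camptothecin for at least 48 h at 37 C; viability read as ATP content by CellTiter-Glo luminescence.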
DT40 TDP1 no CPT = qHTS for Inhibitors of human tyrosyl-DNA phosphodiesterase 1 (TDP1): qHTS in cells in absence of CPT; Potency, µM (doses to about 46.2 µM), actives largely listed as inhibitors; hit rate 15% among 420,000; AID 686978, 2013; DT40 Tdp1-/- hTDP1 cells, no CPT, ATP luminescence, 48 h; also: nearly all actives have a fitted effect of over 55% in size
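Seeded 400 DT40-hTDP1 cells/well (vehicle DMSO, no 20 nM CPT); pinned compounds; ≥48 hr at 37 °C; CellTiter-Glo luminescence as viability measure.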
Hits are given with their value; 0 = inactive; ? = inconclusive; - = no result given; [ ] = another dose, or the depositor's remark. In the library only some 17% were active in any assay of this set; here they are far more common. Calls follow the shape of the dose curve; as a rule, active = well fitted curve in the direction sought with a large enough effect; inconclusive = small, poorly fitted or top-dose-only effect, or another doubt; inactive = no such curve, though single readings can be large; an effect the other way counts as inactive or inconclusive.

SMILES	HepG2 viability	TGFb inhibitor	S2 tox	ATXN2 expr inh	DT40 TDP1 CPT	DT40 TDP1 no CPT
Cc1ccc(C(=O)Nc2cccc(C(=O)NC3CCCCC3)c2)cc1	0	0	0	0	23µM	?
Cc1noc(C)c1-c1ccc(C(=O)NCc2cccnc2)c2occc12	0	0	0	0	13µM	18µM
COc1cc(C=NNc2ccccc2)ccc1OC(=O)c1ccccc1	0	0	?	-	?	18.4µM
COc1ccc(CCNC(=O)c2ccc(Cn3c(=O)c4ccccc4n(Cc4ccc(F)cc4Cl)c3=O)cc2)cc1OC	0	0	0	0	0	0
COc1ccc(C(=O)NCC(c2ccc3c(c2)OCO3)N2CCN(c3ccccc3F)CC2)cc1 (centres undefined)	0	?	?	?	7.3µM	5.2µM
Cc1ccc(-n2nnnc2CNC(=O)c2ccc(F)cc2)cc1C	0	0	-	-	0	0
CCOCCCNC(=O)c1ccc2c(c1)ncn2-c1cccc(C)c1	0	0	?	0	?	?
O=C(NNC(=O)C1CCN(Cc2ccc(Cl)c(Cl)c2)CC1)c1cccs1	0	?	0	0	0	16µM
CCOc1ccc(CCNC(=O)c2cc3sccc3n2CC)cc1OCC	0	0	?	?	5.17µM	5.8µM
COc1cc2nc(CSc3nc(-c4ccc(F)cc4)cs3)[nH]c(=O)c2cc1OC	0	0	?	0	14.6µM	?
CCN(CC(=O)Nc1ccccc1C(F)(F)F)C(=O)c1ccc(NC(=O)c2cccs2)cc1	0	0	0	-	15µM	21µM
COc1cccc(C(=O)Oc2c(Sc3ccc(C)cc3)c(C)nn2C(C)(C)C)c1OC	13µM	13µM	-	?	16µM	23µM
COc1ccccc1/C=C/C(=O)OCC(=O)NNC(=O)c1ccccc1	0	0	0	0	0	18µM
c1ccc(C2=Nn3c(nnc3-c3ccncc3)SC2)cc1	0	0	?	0	?	?
COc1ccccc1-c1cc2nc(C)c(CCC(=O)NCc3ccc(F)cc3)c(C)n2n1	0	0	0	0	?	?
Cc1noc(C)c1-c1ccc(C(=O)Nc2cccc(C(F)(F)F)c2)c2occc12	0	0	0	0	16µM	21µM
Cc1cc(C(=O)COC(=O)c2ccc(CO)cc2)c(C)n1CC1COc2ccccc2O1 (centres undefined)	0	0	?	-	23.1µM	?
CN(c1ccccc1)S(=O)(=O)c1cc(C(=O)N2CCN(c3ccccn3)CC2)ccc1Cl	0	0	0	?	9.2µM	7.3µM
COCCNC(=O)C1(C)CCCN(C(=O)c2ccc(C(F)(F)F)cc2)C1 (centres undefined)	0	0	0	0	0	?
Cc1nn(-c2ccccc2)c(C)c1C(=O)N1CCN(S(=O)(=O)c2ccccc2)CC1	0	0	0	0	0	?
O=C(CSc1nc2ccccc2nc1SCC(=O)N1CCOCC1)N1CCOCC1	0	0	0	0	0	0
CN1CCN(c2ncc3nc(-c4ccccc4)c(=O)n(C4CC4)c3n2)CC1	-	-	-	-	21µM	?
CCCCn1c(C)csc1=Nc1cccnc1	0	0	0	0	?	?
CCCn1cc(CN2CCCC(CNC(=O)c3ccc(F)cc3)C2)c(C)n1 (centres undefined)	0	0	0	0	0	0
O=C1N=C(O)CN1/N=C\c1ccc(-c2ccc([N+](=O)[O-])cc2)o1	-	-	0	-	?	?
COc1cc(C(=O)NCC2CCCN2S(=O)(=O)c2cccs2)cc(OC)c1OC (centres undefined)	0	0	0	0	0	?
COc1ccc(N2CCN(CCCNC(=O)c3c(C)nn(-c4ccc(F)cc4)c3-n3cccc3)CC2)cc1	0	?	0	0	-	-
Cc1cc(NC(=O)CSc2cn(CC(=O)N(C(C)C)C(C)C)c3ccccc23)no1	0	0	0	0	0	0
